The record followed here is PubChem BioAssay (NCATS).

A short description of experiment [1]: Cell Viability - LYMP2-018 (AID 985).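 Further: compound exposure lasted 24 hr at 37 °C; nearly all actives have a fitted effect of over 50% in size.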 Further: potency means the concentration at half of the fitted maximal effect. Put shortly:
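Human lymphoblastoid cells (2500/well) were pre-incubated 5 hr at 37 C, then exposed to compounds for 24 hr at 37 C in complete medium. Viability was read as intracellular ATP by CellTiter-Glo luminescence; AC50 values came from Hill-equation fits.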

Experiment [2] can be described thus: Cell Viability - LYMP2-020 (AID 986). Further: nearly all actives have a fitted effect of over 55% in size. Further: potency means the concentration at half of the fitted maximal effect. The procedure, abridged:
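Human lymphoblastoid cells, 2500/well, were pre-incubated 5 hr at 37 C, then exposed to compounds for 24 hr at 37 C in complete medium. Intracellular ATP was read by CellTiter-Glo luminescence, and AC50 was derived by Hill fitting of concentration-response data.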

A short description of experiment [3]: Cell Viability - LYMP2-022 (AID 987). Further: nearly all actives have a fitted effect of over 55% in size. Further: potency means the concentration at half of the fitted maximal effect. The procedure, abridged:
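Human lymphoblastoid cells, 2500/well, preincubated 5 hr at 37 C, then exposed to compounds over a concentration range for 24 hr at 37 C in complete medium. Viability read as intracellular ATP by CellTiter-Glo luminescence after 30 min at room temperature; AC50 from Hill fits.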

Experiment [4] is described as follows: Cell Viability - LYMP2-024 (AID 988). Further: nearly all actives have a fitted effect of over 60% in size. Further: potency means the concentration at half of the fitted maximal effect. Put shortly:
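Human lymphoblastoid cells (2500/well) in complete medium were preincubated 5 hr at 37 C, then exposed to compounds for 24 hr at 37 C. Intracellular ATP was read by CellTiter-Glo luminescence; AC50 from Hill-equation fits of concentration-response data.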

Experiment [5] has as its target Alpha-galactosidase A (Homo sapiens) (UniProt P06280). Put plainly: Counterscreen for Glucocerebrosidase Inhibitors: qHTS Assay for Human alpha-Galactosidase at pH 4.5 (AID 992). Put shortly:
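Concentration-response curves (0.7 nM to 77 uM final) were modeled with the Hill equation to give AC50. Reactions: 2 nM enzyme, 80 uM fluorogenic alpha-galactoside, pH 4.5 citric acid buffer, 20 min, room temperature.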

Experiment [6] in a line: Cell Viability - LYMP1-002 - Assay at 24 hr (AID 993). Further: potency means the concentration at half of the fitted maximal effect. The procedure, abridged:
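Human lymphoblastoid LYMP1-002 cells, 2500/well in complete medium, were treated with compounds for 24 h at 37 C; intracellular ATP was read by CellTiter-Glo luminescence. AC50 values came from Hill-equation fits of qHTS concentration-response data.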

Experiment [7] can be described thus: Cell Viability - LYMP1-002 - Assay at 40 hr (AID 994). Further: nearly all actives have a fitted effect of over 60% in size. Further: potency means the concentration at half of the fitted maximal effect. Put shortly:
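Human lymphoblastoid cells, 2500/well in complete medium, were preincubated 5 hr at 37 C, then exposed to compounds for 40 hr at 37 C. Intracellular ATP was read by CellTiter-Glo luminescence after 30 min at room temperature; AC50 from Hill-equation fits.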

Experiment [8] has as its target alpha-glucosidase (Oryza sativa, rice) (UniProt Q653V4). Put plainly: Counterscreen for Glucocerebrosidase Inhibitors: qHTS Assay for Rice alpha-Glucosidase at pH 5.0 (AID 997). The procedure, abridged:
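Rice alpha-glucosidase (4 nM final) with 400 uM 4-methylumbelliferyl-alpha-D-glucopyranoside in citrate buffer pH 5.0, 20 min at room temperature, stopped at pH 10; fluorescence 365/440 nm, compounds 0.7 nM–77 uM, AC50 from Hill fits.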

Experiment [9] addresses Alpha-galactosidase (Coffea arabica) (UniProt Q42656). Kind of experiment: Counterscreen for Glucocerebrosidase Inhibitors: qHTS Assay for Coffee Bean alpha-Galactosidase at pH 5.9 (AID 998). Put shortly:
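Compounds were titrated from 0.7 nM to 77 uM against green coffee bean alpha-galactosidase (2 nM) using 80 uM fluorogenic 4-methylumbelliferyl substrate. After 20 min at room temperature, reactions were stopped at pH 10 and read by fluorescence.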

Experiment [10] is described as follows: Validation of Assay for Modulators of Lamin A Splicing (AID 1459; active means well fitted curve in the direction sought with a large enough effect in the signal ratio; the % refers to the signal ratio;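 further: cells exposed to compound for two days before reading; ratio rise marks activators and ratio drop marks inhibitors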). The procedure, abridged: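 Dual-reporter HeLa S3 line (lamin A-EGFP minigene, DsRed2) treated with compounds 48 hrs, 0.5% DMSO final. Endpoint: EGFP/DsRed2 total intensity ratio from laser-scanning microplate cytometry.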

Where “and” joins values, the source holds several entries; their conditions need not be identical. Equal entries are not always repeated. Results filed as inconclusive are left out. Calls of active or inactive are those of the source. Unless noted, the call rests on the fitted dose curve; in most records, active means well fitted curve in the direction sought with a large enough effect; inconclusive means small, poorly fitted or top-dose-only effect, or another doubt; inactive means no such curve, though single readings can be large; an effect the other way counts as inactive or inconclusive.

Sequence of Alpha-galactosidase (Coffea arabica) (Q42656 whole entry, looked up): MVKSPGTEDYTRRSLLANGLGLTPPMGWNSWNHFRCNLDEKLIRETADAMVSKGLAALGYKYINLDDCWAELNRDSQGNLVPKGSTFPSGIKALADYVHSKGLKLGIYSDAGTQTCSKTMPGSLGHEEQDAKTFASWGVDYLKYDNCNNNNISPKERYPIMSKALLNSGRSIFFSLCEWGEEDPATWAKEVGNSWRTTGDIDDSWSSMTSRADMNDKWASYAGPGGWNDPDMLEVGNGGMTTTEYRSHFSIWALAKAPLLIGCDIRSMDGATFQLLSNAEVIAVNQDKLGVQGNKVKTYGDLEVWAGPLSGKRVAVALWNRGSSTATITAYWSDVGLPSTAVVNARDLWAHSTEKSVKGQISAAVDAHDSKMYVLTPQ
Sequence of Alpha-galactosidase A (Homo sapiens) (P06280 whole entry, looked up): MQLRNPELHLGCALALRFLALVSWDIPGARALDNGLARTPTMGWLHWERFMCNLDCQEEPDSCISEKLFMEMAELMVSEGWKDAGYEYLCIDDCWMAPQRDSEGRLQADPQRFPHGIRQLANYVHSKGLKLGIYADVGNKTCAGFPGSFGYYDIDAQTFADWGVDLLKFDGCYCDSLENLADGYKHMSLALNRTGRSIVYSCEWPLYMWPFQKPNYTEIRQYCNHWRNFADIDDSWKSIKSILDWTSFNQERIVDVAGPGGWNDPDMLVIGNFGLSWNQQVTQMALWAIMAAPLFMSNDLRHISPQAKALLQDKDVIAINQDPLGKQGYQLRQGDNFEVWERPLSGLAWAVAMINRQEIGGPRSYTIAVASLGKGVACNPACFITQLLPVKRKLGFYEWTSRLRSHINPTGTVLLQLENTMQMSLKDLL

For `NNC(N)=O`, the Potency entry in experiment [1], in [2], in [3], in [4], in experiment [6] and in experiment [7] was “inactive” throughout. The result in [5], in experiment [8] and in experiment [9] was inactive.

For the compound `C[C@]12CCC(=O)C[C@@H]1CC[C@@H]1[C@@H]2CC[C@]2(C)[C@@H](O)CC[C@@H]12`, the Potency entry in [1], in experiment [2], in experiment [3], in experiment [4], in experiment [6] and in experiment [7] was “inactive” throughout.

Turning to `CC(C)Nc1ccc(Nc2ccccc2)cc1`, the Potency is 20 µM (active) in experiment [1]; 25.1 µM (active) in [2]; 15.8 µM (active) in experiment [3]; 12.6 µM (active) in [4]; 31.6 µM (active) in [6]; 50.1 µM (active) in experiment [7].

Consider `CN1CCc2cccc(Cl)c2CC1`, for which the outcome in experiment [5], in experiment [8], in [9] and in experiment [10] was inactive.

Take `CC(=O)NBr`: the compound was called inactive in [5], in experiment [8], in [9] and in [10].

Turning to `O=C1C2CC=CCC2C(=O)N1SC(Cl)(Cl)Cl` (stereo unspecified), the Potency in [1] was 3.98 µM (active) and 7.94 µM (active); in [2] it was 3.16 µM (active) and 5.01 µM (active); in experiment [3] it was 2 µM (active) and 3.98 µM (active); in experiment [4] it was 1.58 µM (active) and 3.16 µM (active); in experiment [6], 7.94 µM (active); in [7], 15.8 µM (active).

Consider `NCCc1c[nH]c2ccc(C(N)=O)cc12`, for which the outcome in experiment [5], in experiment [8], in experiment [9] and in experiment [10] was inactive.

As for `CCCCCCCCOC(=O)c1ccccc1C(=O)OCCCCCCCC`, the Potency entry in [1], in [2], in experiment [3], in experiment [4], in [6] and in experiment [7] was “inactive” each time.

In the case of `O=Cc1ccco1`, the Potency result in experiment [1], in [2], in experiment [3], in experiment [4], in experiment [6] and in experiment [7] was “inactive” throughout.

Take `NCCCP(=O)(O)O`: the outcome in [5], in experiment [8], in experiment [9] and in [10] was inactive.

For the compound `ClC=C(Cl)Cl`, the Potency entry in experiment [1], in experiment [2], in experiment [3], in [4], in experiment [6] and in experiment [7] was “inactive” each time.

Turning to `Oc1cc(Cl)c(Cl)cc1Cl`, the Potency entry in experiment [1], in experiment [2], in [3], in [6] and in [7] was “inactive” throughout.

`O=C/C=C/c1ccccc1`: the Potency entry in experiment [1], in experiment [2], in experiment [3], in experiment [4], in experiment [6] and in experiment [7] was “inactive” in each case.

For the compound `[O]=[Cd]`, the Potency result in [1], in experiment [2], in experiment [3], in [4], in [6] and in experiment [7] was “inactive” in each case.

Turning to `Clc1ccccc1Cl`, the Potency entry in [1], in experiment [2], in [3], in experiment [4], in experiment [6] and in experiment [7] was “inactive” throughout.

With `O=CC=O`, the Potency entry in experiment [1], in [2], in experiment [3], in experiment [4], in [6] and in [7] was “inactive” each time.

Consider `O=[N+]([O-])c1ccccc1`, for which the Potency entry in [1], in experiment [2], in experiment [3], in [4], in experiment [6] and in [7] was “inactive” each time.

`CCOC(=O)c1ccccc1C(=O)OCC`: the Potency entry in [1], in [2], in experiment [3], in experiment [4], in [6] and in [7] was “inactive” each time.

Consider `CC(C)(C)c1cc(O)ccc1O`, for which the Potency was 50.1 µM (active) in experiment [1]; 50.1 µM (active) in [2]; 50.1 µM (active) and 39.8 µM (active) in experiment [3]; 31.6 µM (active) in experiment [4]. Also, the Potency result in experiment [6] and in experiment [7] was “inactive” in each case.

`O=S1(=O)N(CCN2CC=C(c3c[nH]c4cc(F)ccc34)CC2)c2cccc3c2N1CCC3`: the compound was classed as inactive in [5], in experiment [8], in experiment [9] and in experiment [10].

For the compound `C[C@H]1CCC[C@H](O)CCCCCc2cc(O)cc(O)c2C(=O)O1`, the Potency entry in [1], in experiment [2], in experiment [3], in [4], in experiment [6] and in experiment [7] was “inactive” throughout.

`OCc1cnc[nH]1`: the compound was classed as inactive in [5], in experiment [8], in [9] and in experiment [10].

As for `CN1CCc2cc(O)cc3c2[C@H]1Cc1ccc(O)c(O)c1-3`, the outcome in experiment [5], in [8] and in experiment [9] was inactive.

Take `c1ccc2c(c1)[I+]c1ccccc1-2`: the outcome in experiment [5], in [8] and in experiment [9] was inactive.

Take `Cc1c2ccncc2c(C)c2c1[nH]c1ccccc12`: the compound was called inactive in [5], in experiment [8] and in [9].

`COc1ccc2c(c1)/C(=C/c1cnc[nH]1)C(=O)N2`: the compound was called inactive in experiment [5], in experiment [8] and in experiment [9].

As for `CNC(=O)OCC[N+](C)(C)C`, the result in experiment [5], in experiment [8] and in experiment [9] was inactive.

Turning to `CCCN1CCc2cc(O)cc3c2[C@H]1Cc1ccc(O)c(O)c1-3`, the call in experiment [5], in [8] and in [9] was inactive.

Regarding `C[C@H](N)CN1CCc2ccc(Br)cc21`, the result in experiment [5], in experiment [8] and in experiment [9] was inactive.

In the case of `N#CC(C#N)=Cc1cc(O)c(O)c(O)c1`, the result in experiment [5], in experiment [8] and in [9] was inactive.

Regarding `ClCC1CO1` (stereo unspecified), the Potency result in experiment [2], in experiment [6] and in experiment [7] was “inactive” throughout.

For `CCCN(CCC)[C@H]1CCc2c(F)ccc(O)c2C1`, the compound was classed as inactive in [5], in experiment [8] and in experiment [9].

As to `NC(=O)CI`, the call in [5] and in experiment [8] was inactive.

For `CC(C)NP(=O)(NC(C)C)OP(=O)(NC(C)C)NC(C)C`, the compound was classed as inactive in experiment [5], in experiment [8] and in experiment [9].

In the case of `CP(=O)(O)C1=CCNCC1`, the result in experiment [5], in [8] and in experiment [9] was inactive.

Turning to `C[N+](C)(C)CC#CCN1CCCC1=O`, the compound was classed as inactive in experiment [5], in experiment [8] and in [9].

For `N[C@@H](Cn1oc(=O)[nH]c1=O)C(=O)O`, the result in experiment [5], in experiment [8] and in [9] was inactive.
